# Source: PubChem BioAssay AID651956 (Broad Institute, 2012)
# Entries with a potency or affinity are not part of this list. Results filed as inconclusive are left out. Calls of active or inactive are those of the source.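 Rule for the calls: active = in every test run, a fitted half-maximal concentration for signal decrease at or below twice the highest tested concentration; inconclusive = runs disagree, flat 30 to 70% decrease, or poor fit; inactive = the rest.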
# Assay: activation of miR-122 Renilla sensor silencing – cell-based, Huh7 psiCHECK-miR122, Renilla luciferase, cherry-picked, dose response (AID 651956);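 note: Renilla luciferase from a miR-122 sensor reporter so lower signal means miR-122 activation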
# Settings: Huh7 psiCHECK-miR122 Renilla luciferase reporter, 48 h; series mostly up to 35 µM
row,Compound,outcome
1,COc1ccc(CNCCC(c2ccc(OC)cc2)c2ccccc2OC)cc1 (stereo unspecified),inactive
2,O=C(Nc1ccc(CN2CCOCC2)cc1)c1ccc(-c2ccc(Cl)cc2Cl)o1,inactive
3,CCCC(=O)Nc1ccc2c(c1)C(=O)N(C)[C@@H]1CC[C@@H](CC(=O)NCC(F)(F)F)O[C@H]1CO2,inactive
4,CC(C)C(=O)Nc1ccc2c(c1)C(=O)N(C)[C@@H]1CC[C@@H](CC(=O)N[C@H](C)c3ccccc3)O[C@@H]1CO2,inactive
5,C[C@@H]1CN([C@@H](C)CO)S(=O)(=O)c2ccc(C3=CCCCC3)cc2O[C@@H]1CN(C)C(=O)Nc1ccc2c(c1)OCO2,inactive
6,COc1ccc(C(NC(C)=O)c2cc(Cl)c3cccnc3c2O)cc1 (stereo unspecified),inactive
7,O=C(Nc1ccccc1)N1C[C@@H]2[C@H](c3ccccc31)[C@H](CO)N2Cc1cocn1,inactive
8,COc1ccc(CNC(=O)NCCc2c[nH]c3ccccc23)cc1,inactive
9,CCCNC(=O)C[C@@H]1CC[C@@H]2[C@@H](COc3ccc(NC(=O)c4ccc(C(F)(F)F)cc4)cc3C(=O)N2C)O1,inactive
10,CN1C(=O)c2cc(NC(=O)Nc3ccccc3F)ccc2OC[C@@H]2O[C@@H](CC(=O)NCc3ccc(-c4ccccc4)cc3)CC[C@@H]21,inactive
11,COc1cccc(CNC(=O)C[C@@H]2CC[C@@H]3[C@H](COc4ccc(NC(C)=O)cc4C(=O)N3C)O2)c1,inactive
12,CN1C(=O)c2cc(NC(=O)c3cccs3)ccc2OC[C@@H]2O[C@@H](CC(=O)NCCN3CCCCC3)CC[C@@H]21,inactive
13,O=C(NCCCN1CCCC1)c1ccc(CSCc2cccc(Cl)c2)o1,inactive
14,COC(=O)C[C@@H]1CC[C@@H]2[C@@H](COc3ccc(NS(=O)(=O)c4ccccc4F)cc3C(=O)N2C)O1,inactive
15,N=c1c2c(-c3ccccc3)c(-c3ccccc3)n(Cc3ccccc3)c2ncn1CCCO,inactive
16,CN1C(=O)c2cc(NC(=O)Cc3ccccc3)ccc2OC[C@@H]2O[C@@H](CC(=O)O)CC[C@H]21,inactive
17,COc1ccc(C#Cc2ccc3c(c2)O[C@H](CN(C)C(=O)CN2CCOCC2)[C@@H](C)CN([C@@H](C)CO)S3(=O)=O)cc1,inactive
18,C/C=C/c1ccc([C@@H]2[C@@H](CO)N(S(C)(=O)=O)[C@H]2CN(C)C(=O)CC)cc1,inactive

row,Compound,outcome
1,O=C(COC(=O)Cc1ccc(S(=O)(=O)N2CCOCC2)s1)Nc1ccc2c(c1)OCO2,inactive
2,CCNC(=O)Nc1ccc2c(c1)C(=O)N(C)[C@H]1CC[C@H](CC(=O)NCc3ccccc3F)O[C@H]1CO2,inactive
3,CC(=O)Oc1ccc2c(c1)C(=O)c1ccccc1CO2,inactive
4,CCCC(=O)Nc1ccc2c(c1)C(=O)N(C)[C@@H]1CC[C@H](CC(=O)NCc3cccc(F)c3)O[C@H]1CO2,inactive
5,COc1ccc(NC(=O)COC(=O)CCCc2c[nH]c3ccccc23)cc1,inactive
6,COC(=O)c1c(N)nc(C)n1-c1ccc(OC)cc1,inactive
7,CN1C(=O)c2cc(NC(=O)c3cccs3)ccc2OC[C@@H]2O[C@H](CC(=O)NCC(F)(F)F)CC[C@H]21,inactive
8,C[C@H]1CN([C@@H](C)CO)S(=O)(=O)c2ccc(C3=CCCC3)cc2O[C@H]1CN(C)Cc1cccnc1,inactive
9,CN(C[C@H]1N[C@@H](CO)[C@H]1c1ccc(-c2cccc(F)c2)cc1)C(=O)C1CCC1,inactive
10,COC(=O)C[C@@H]1CC[C@@H]2[C@@H](COc3ccc(NC(=O)Nc4cccc(C#N)c4)cc3C(=O)N2C)O1,inactive
11,CN(C(=O)C12CC3CC(CC(C3)C1)C2)C1CCS(=O)(=O)C1 (stereo unspecified),inactive
12,CN1C(=O)c2cc(NC(=O)c3cccc(F)c3)ccc2OC[C@@H]2O[C@@H](CC(=O)O)CC[C@H]21,inactive
13,CN1C(=O)c2cc(NC(=O)c3ccc(C(F)(F)F)cc3)ccc2OC[C@@H]2O[C@@H](CC(=O)NCc3ccc4c(c3)OCO4)CC[C@H]21,inactive
14,Clc1ccc(CSc2nnc(-c3ccncc3)o2)c(Cl)c1,inactive
15,CNC(=O)C[C@@H]1CC[C@@H]2[C@@H](COc3ccc(NC(=O)c4ccccc4OC)cc3C(=O)N2C)O1,inactive
16,COc1cccc(C(=O)Nc2ccc3c(c2)C(=O)N(C)[C@H]2CC[C@H](CC(=O)NCc4ccc(F)cc4)O[C@H]2CO3)c1,inactive
17,CCN(C[C@H]1N[C@H](CO)[C@H]1c1ccc(-c2ccc(F)cc2)cc1)C(=O)COC,inactive
18,Cn1c(NC(=O)c2ccco2)c(-c2ccccc2Cl)c(=O)c2ccccc21,inactive
